Bioassay records as filed in PubChem.
Jurkat NFkB inh: inhibitors of induced NF-kB luciferase reporter, primary screen, TCR NF-kB activation inhibitor project, cell-based, luminescence, uHTS; Jurkat, PMA/ionomycin-induced NF-kB luciferase reporter; inhibition, % at 4 µM; actives 0.53% (n = 330,000); AID 435003, 2010; in the data active = inhibition above about 50%
697 NFkB inh: inhibitors of PMA/ionomycin-induced NF-kB reporter, 697 cells, primary screen, B-cell NF-kB inhibitor project, cell-based, luminescence, uHTS; 697 B-cell NF-kB luciferase reporter, 16 h; inhibition, % at 4 µM; actives 0.33% (n = 330,000); AID 435022, 2010; in the data active = inhibition above about 35%
aSyn UTR inh: MLPCN primary screen, SNCA 5' untranslated region; inhibition, % (tested at 7.5 µM); alpha-synuclein 5'UTR reporter, inhibitor activity; actives 0.82% (n = 300,000); in the data active = inhibition above about 60%;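 also: H4 neuroglioblastoma cells stably carrying SNCA 5'UTR luciferase fusion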
Mdm2 MdmX PPI: inhibitors of human Mdm2-MdmX association, primary screen, cell-based, luminescence, split luciferase, SaOS-2, uHTS | Protein Mdm4 (Homo sapiens) + E3 ubiquitin-protein ligase Mdm2 (Homo sapiens), … | SaOS-2 split-luciferase Mdm2/MdmX complementation | inhibition, % at 8 µM | actives 3% (n = 330,000) | AID 485346, 2010;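 active = inhibition of at least 50% at 8 µM in the primary screen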
Target sequence (O15151 whole entry, looked up): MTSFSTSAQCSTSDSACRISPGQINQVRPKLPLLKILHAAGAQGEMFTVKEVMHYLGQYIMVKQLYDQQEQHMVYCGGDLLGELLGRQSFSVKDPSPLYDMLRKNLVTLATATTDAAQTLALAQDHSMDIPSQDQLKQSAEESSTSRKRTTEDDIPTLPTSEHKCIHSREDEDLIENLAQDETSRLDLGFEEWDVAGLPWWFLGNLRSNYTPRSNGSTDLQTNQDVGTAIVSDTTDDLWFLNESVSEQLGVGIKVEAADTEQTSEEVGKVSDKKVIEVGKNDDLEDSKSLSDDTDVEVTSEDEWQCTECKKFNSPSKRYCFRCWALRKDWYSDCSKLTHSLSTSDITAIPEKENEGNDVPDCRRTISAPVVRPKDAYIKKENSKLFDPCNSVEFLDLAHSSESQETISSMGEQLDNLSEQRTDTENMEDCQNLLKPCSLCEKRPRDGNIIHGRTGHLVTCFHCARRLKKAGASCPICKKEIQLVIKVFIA
Target sequence (Q00987 whole entry, looked up): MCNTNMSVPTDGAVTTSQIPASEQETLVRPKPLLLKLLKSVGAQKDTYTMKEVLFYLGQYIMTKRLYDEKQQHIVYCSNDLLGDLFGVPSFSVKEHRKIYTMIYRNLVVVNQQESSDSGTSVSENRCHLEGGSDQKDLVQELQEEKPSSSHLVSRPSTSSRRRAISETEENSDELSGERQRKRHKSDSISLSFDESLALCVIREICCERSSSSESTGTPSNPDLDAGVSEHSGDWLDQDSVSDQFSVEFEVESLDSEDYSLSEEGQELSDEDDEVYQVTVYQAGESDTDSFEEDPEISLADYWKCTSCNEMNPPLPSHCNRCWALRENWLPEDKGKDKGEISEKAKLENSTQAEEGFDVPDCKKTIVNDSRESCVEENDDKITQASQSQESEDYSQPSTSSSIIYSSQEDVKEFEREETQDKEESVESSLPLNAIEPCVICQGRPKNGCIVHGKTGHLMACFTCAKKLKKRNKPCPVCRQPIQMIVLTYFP
CSC inhib: cancer stem cell viability inhibitors, primary screen, luminescence; AID 2717, 2010; cancer stem cell-like cells viability; actives 1.1% (n = 300,000); inhibition, % at 7.5 µM; in the data active = inhibition above about 75%; tested in HMLE shEcad cells
Gli-Sufu block: Gli-Sufu pathway antagonists, primary screen, luciferase luminescence, Sufu-KO-LIGHT cells, uHTS; Sufu-KO-LIGHT fibroblasts, Gli luciferase reporter luminescence; inhibition, % at 5 µM; actives 0.74% (n = 340,000); AID 588413, 2011;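 active = inhibition above about 55%, limit read from the data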
Mdm2 MdmX conf: Mdm2-MdmX complex disruptors, retested hits, confirmation, luminescence, single concentration. Mdm2-MdmX binding, luminescent assay. shares compounds with Mdm2 MdmX PPI. actives 55% (n = 10,000). inhibition, % at 8 µM. AID 489028, 2010; in the data active = inhibition above about 40%
FLuc counter: full-length luciferase signal inhibition, confirmation, counter-screen for Mdm2/MdmX interaction inhibitor project, cell-based, single concentration, SaOS-2 | shares compounds with Mdm2 MdmX PPI | SaOS-2 full-length luciferase counterscreen, luminescence | inhibition, % at 8 µM | actives 77% (n = 6,200) | AID 504607, 2011;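 active = mean inhibition at 8 µM reaching about 37%, which flags the compound as non-specific, limit read from the data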;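 also: p53-null SaOS-2 cells with luciferase driven by a doxycycline-inducible promoter; compound on cells about two nights before reading with doxycycline added after day one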
Numbers stand for hits. Only some compounds are listed: those with a hit (about 4.5% of all), similar ones and a draw of the others.

COc1ccc(/C=N/n2cnc3c([nH]c4ccc(F)cc43)c2=O)cc1CSc1ccccn1 was read as Jurkat NFkB inh inactive, 697 NFkB inh inactive, aSyn UTR inh inactive, Mdm2 MdmX PPI 94.4, CSC inhib inactive, Gli-Sufu block inactive and Mdm2 MdmX conf inactive.
Cc1ccc(NC(=O)C2CCCO2)cc1[N+](=O)[O-] (centres undefined) was read as Jurkat NFkB inh inactive, 697 NFkB inh inactive, aSyn UTR inh inactive, Mdm2 MdmX PPI inactive, CSC inhib inactive and Gli-Sufu block inactive.
`COc1ccc(OC)c(C(C)NC(=O)C(C)n2cc([N+](=O)[O-])cn2)c1` (centres undefined) gave Jurkat NFkB inh inactive, 697 NFkB inh inactive, Mdm2 MdmX PPI inactive, CSC inhib inactive and Gli-Sufu block inactive.
Screening CCOC(=O)c1c2c(n(C)c1COC)C(=O)C(=O)c1ccc(Br)cc1-2 returned Jurkat NFkB inh inactive, 697 NFkB inh inactive, aSyn UTR inh 92.1, Mdm2 MdmX PPI 99.3, CSC inhib 121.3, Mdm2 MdmX conf 98.3 and FLuc counter inactive.
Screening O=c1c2c([nH]c3ccc(Br)cc13)CCCC2 returned Jurkat NFkB inh inactive, 697 NFkB inh inactive, aSyn UTR inh inactive, Mdm2 MdmX PPI inactive, CSC inhib inactive and Gli-Sufu block inactive.
Screening O=C1C(SCCO)=C(SCCO)C(=O)c2ccccc21 returned Jurkat NFkB inh inactive, 697 NFkB inh inactive, Mdm2 MdmX PPI 82, CSC inhib 102, Gli-Sufu block inactive, Mdm2 MdmX conf 75 and FLuc counter inactive.
Screening CCN1CCN(C(=O)c2cc(COc3ccc4ncccc4c3)on2)CC1 returned Jurkat NFkB inh inactive, 697 NFkB inh inactive, aSyn UTR inh inactive, Mdm2 MdmX PPI inactive, CSC inhib inactive and Gli-Sufu block inactive.
COC(=O)c1cc2c(=O)c3ccccc3oc2nc1/C=C/N(C)C was read as aSyn UTR inh inactive, CSC inhib inactive and Gli-Sufu block inactive.
For CC1C(c2ccc3c(c2)OCO3)c2cc3c(cc2OC1N1CCOCC1)OCO3 (centres undefined) the results were Gli-Sufu block inactive.
`COc1cccc(NC(=O)Nc2nnc(CC(=O)NCc3ccccc3)s2)c1` gave Jurkat NFkB inh inactive, 697 NFkB inh inactive, aSyn UTR inh inactive, Mdm2 MdmX PPI 56, CSC inhib inactive, Gli-Sufu block inactive, Mdm2 MdmX conf 51 and FLuc counter inactive.
`Cc1sc2ncn(CC(=O)NCCCC(=O)Nc3ccc(C(C)C)cc3)c(=O)c2c1C` gave Jurkat NFkB inh inactive, 697 NFkB inh inactive, aSyn UTR inh inactive, Mdm2 MdmX PPI 82.3, CSC inhib inactive, Gli-Sufu block inactive, Mdm2 MdmX conf 42.5 and FLuc counter inactive.
`CO/N=C/c1cccn1-c1nccc(OC)c1C#N` gave Jurkat NFkB inh inactive, 697 NFkB inh inactive, aSyn UTR inh inactive, Mdm2 MdmX PPI inactive, CSC inhib inactive and Gli-Sufu block inactive.
For Cc1ccc(NC(=O)c2ccc(=O)[nH]n2)cc1S(=O)(=O)Nc1ccc(SC(F)F)cc1 the results were Jurkat NFkB inh inactive, 697 NFkB inh inactive, Mdm2 MdmX PPI inactive, CSC inhib inactive and Gli-Sufu block inactive.
Screening CCOC(=O)N1CCC(=NNS(=O)(=O)c2cccc([N+](=O)[O-])c2)CC1 returned Jurkat NFkB inh inactive, 697 NFkB inh inactive, aSyn UTR inh inactive, Mdm2 MdmX PPI inactive, CSC inhib inactive and Gli-Sufu block inactive.
`CC1CCCC(NC(=S)NC(=O)c2ccco2)C1C` (centres undefined) gave Jurkat NFkB inh inactive, 697 NFkB inh inactive, Mdm2 MdmX PPI inactive, CSC inhib inactive and Gli-Sufu block inactive.
Screening O=C(N/N=C/c1cc([N+](=O)[O-])ccc1O)c1cccc2ccccc12 returned Jurkat NFkB inh inactive, 697 NFkB inh inactive, aSyn UTR inh inactive, Mdm2 MdmX PPI 61.6, CSC inhib inactive, Mdm2 MdmX conf 68.2 and FLuc counter 42.8.
Cc1cc(NC(=O)CSc2nc3cc(Cl)ccc3c(=O)n2C(C)C)no1 was read as Jurkat NFkB inh inactive, 697 NFkB inh inactive, Mdm2 MdmX PPI 56, Gli-Sufu block inactive and Mdm2 MdmX conf inactive.
Cc1cc(NC(=O)COC(=O)[C@H](Cc2ccccc2)NC(=O)c2ccco2)no1 was read as Gli-Sufu block inactive.
Screening CS(=O)(=O)N1N=C(c2cccs2)CC1c1ccco1 (centres undefined) returned Jurkat NFkB inh inactive, 697 NFkB inh inactive, aSyn UTR inh inactive, Mdm2 MdmX PPI inactive, CSC inhib inactive and Gli-Sufu block inactive.
CCOC(=O)c1cnc(-n2nc(C)cc2C)nc1NNc1nc(-c2ccccc2)cc(-c2ccccc2)n1 was read as Jurkat NFkB inh inactive, 697 NFkB inh inactive, aSyn UTR inh 82, Mdm2 MdmX PPI 63, CSC inhib 128, Gli-Sufu block inactive, Mdm2 MdmX conf 72 and FLuc counter inactive.
`Cc1ccc(S(=O)(=O)N2C(=O)/C(=C3\SC(=S)NC3=O)c3ccccc32)cc1` gave Jurkat NFkB inh inactive, 697 NFkB inh inactive, aSyn UTR inh inactive, Mdm2 MdmX PPI 51.0, CSC inhib inactive, Mdm2 MdmX conf inactive and FLuc counter 82.0.
CCOc1cccc2sc(N(CCCN(C)C)C(=O)c3ccc(S(=O)(=O)N4CCc5ccccc5C4)cc3)nc12 was read as Jurkat NFkB inh inactive, 697 NFkB inh inactive, aSyn UTR inh inconclusive, Mdm2 MdmX PPI 82, CSC inhib inactive, Gli-Sufu block inactive and Mdm2 MdmX conf inactive.
Screening CC(=O)Nc1cccc(C(=O)OC(C)C(=O)NC(=O)NC2CCCCC2)c1 (centres undefined) returned Jurkat NFkB inh inactive, 697 NFkB inh inactive, aSyn UTR inh inactive, Mdm2 MdmX PPI inactive, CSC inhib inactive and Gli-Sufu block inactive.
For C=CC[C@@H](CC(=O)N(CCO)Cc1ccccc1)C(=O)NC[C@@H](OC(=O)[C@@H](CC=C)Cc1ccc(F)cc1)c1ccccc1 the results were Jurkat NFkB inh inactive, 697 NFkB inh inactive, Mdm2 MdmX PPI 54.7, CSC inhib inactive, Gli-Sufu block inactive and Mdm2 MdmX conf inactive.
